# Values joined by “and” are separate entries in the source; they are usually repeats but may differ in a detail not shown here. Identical values can stand only once. Records with an inconclusive call do not appear. A call without a number means that no potency is given here. A number with no mark means an inactive call. Active and inactive are the calls of the source. Calls follow the shape of the dose curve; as a rule, active = well fitted curve in the direction sought with a large enough effect; inconclusive = small, poorly fitted or top-dose-only effect, or another doubt; inactive = no such curve, though single readings can be large; an effect the other way counts as inactive or inconclusive.
# Experiments:
# [1] = biological target: N-terminal Xaa-Pro-Lys N-methyltransferase 1 (Homo sapiens) (UniProt Q9BV86); test: qHTS Assay for Inhibitors of N-terminal methyltransferase 1 (NTMT1): LOPAC validation of the NTMT1 SAHH-coupled ThioGlo3 Assay (AID 1347143); also: nearly all actives have a fitted effect of over 70% in size; also: potency is read from the fitted curve at half-maximal effect
# Summary of the method: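 Fluorescence read-out (excitation 340nm, emission 450nm) of SAH-derived thiol, measured via SAHH coupling and ThioGlo3, taken immediately and after a 30 min room-temperature reaction, then normalized to the background read. Enzyme: NTMT1 at 125nM; cofactor SAM 100uM in the added reagent.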
# [2] = test system: Zika virus NS2B-NS3 protease (unlinked); test: Optimization of GU AMC qHTS for Zika virus inhibitors: Unlinked NS2B-NS3 protease assay (AID 1347151); also: nearly all actives have a fitted effect of over 80% in size; also: potency is read from the fitted curve at half-maximal effect; as to activity change, negative = inhibition: series mostly up to about 52 µM
# Summary of the method: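 Percent inhibition is derived from the 15-min change in AMC fluorescence, normalized against no-inhibitor and no-enzyme controls, then fitted to a 4-parameter Hill curve. Aprotinin was the intraplate control.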
# [3] = test system: Zika virus NS2B-NS3 protease; test: Primary screen GU AMC qHTS for Zika virus inhibitors (AID 1347154); also: nearly all actives have a fitted effect of over 70% in size; also: potency is read from the fitted curve at half-maximal effect
# Summary of the method: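 Unlinked Zika NS2B hydrophilic domain/NS3 protease domain noncovalent complex (25 nM final) in 10 mM Tris-HCl pH 8.0, 0.01% Tween 20, with AMC peptide substrate. Fluorescence (ex 340, em 450 nm) change over 15 min, room temperature; percent inhibition fitted to 4-parameter Hill equation.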
# [4] = qHTS of pediatric cancer cell lines to identify multiple opportunities for drug repurposing: Confirmatory screen for MG 63 (6-TG R) cells (AID 1347119); also: potency is read from the fitted curve at half-maximal effect; nearly all actives have a fitted effect of over 55% in size
# Summary of the method: (§1)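 Cells (500-1,000/well) in growth media were settled 5 h at 37 degrees C, then given compounds for 48 h. Viability was read as CellTiter-Glo luminescence. Primary runs used MIPE at 11 points (0.78 nM-46 µM) and NPC at 8 points (0.59 nM-46 µM); follow-ups used 11 points.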
# [5] = qHTS of pediatric cancer cell lines to identify multiple opportunities for drug repurposing: Confirmatory screen for U-2 OS cells (AID 1347122); also: potency is read from the fitted curve at half-maximal effect; nearly all actives have a fitted effect of over 65% in size
# Summary of the method: as §1
# [6] = qHTS of pediatric cancer cell lines to identify multiple opportunities for drug repurposing: Confirmatory screen for Rh41 cells (AID 1347123);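 also: potency is read from the fitted curve at half-maximal effect; 48 h compound exposure; nearly all actives have a fitted effect of over 60% in size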
# Summary of the method: as §1
# [7] = qHTS of pediatric cancer cell lines to identify multiple opportunities for drug repurposing: Confirmatory screen for RD cells (AID 1347124);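 also: potency is read from the fitted curve at half-maximal effect; cells exposed to compound for 48 h before viability readout; nearly all actives have a fitted effect of over 65% in size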
# Summary of the method: as §1
# [8] = qHTS of pediatric cancer cell lines to identify multiple opportunities for drug repurposing: Confirmatory screen for Rh30 cells (AID 1347126); also: potency is read from the fitted curve at half-maximal effect; nearly all actives have a fitted effect of over 55% in size
# Summary of the method: as §1
# [9] = qHTS of pediatric cancer cell lines to identify multiple opportunities for drug repurposing: Confirmatory screen for Saos-2 cells (AID 1347127); also: potency is read from the fitted curve at half-maximal effect; nearly all actives have a fitted effect of over 60% in size
# Summary of the method: as §1
# [10] = qHTS of pediatric cancer cell lines to identify multiple opportunities for drug repurposing: Confirmatory screen for OHS-50 cells (AID 1347128);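 also: potency is read from the fitted curve at half-maximal effect; compound exposure lasted 48 h at 37 degrees C; nearly all actives have a fitted effect of over 55% in size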
# Summary of the method: as §1
# [11] = qHTS of pediatric cancer cell lines to identify multiple opportunities for drug repurposing: Confirmatory screen for SK-N-SH cells (AID 1347129);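 also: potency is read from the fitted curve at half-maximal effect; cells exposed to compound for 48 h before viability read; nearly all actives have a fitted effect of over 60% in size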
# Summary of the method: as §1
# Furin (Homo sapiens) = Furin (Homo sapiens) (UniProt P09958); test: Furin counterscreen qHTS for Zika virus inhibitors (AID 1347149); also: nearly all actives have a fitted effect of over 70% in size; also: potency is read from the fitted curve at half-maximal effect;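 as to activity change, negative = inhibition: purified recombinant full-length human furin enzyme at 5 nM; fluorescence gain from furin cutting a BOC-RVRR-AMC peptide substrate over 15 min; top concentration of the series differs between compounds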
# Summary of the method: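 Fluorogenic cleavage of BOC-RVRR-AMC (2 microM final, Km ~15 µM) was monitored (ex 340, em 450 nm) at 37C after 15 min RT preincubation of 5 nM furin with compounds in HEPES pH 7.0 buffer with CaCl2 and Triton X-100. Percent inhibition was fitted to a 4-parameter Hill curve.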
# [12] = test system: Zika virus NS2B-NS3 protease (unlinked complex); test: Primary screen GU Rhodamine qHTS for Zika virus inhibitors: Unlinked NS2B-NS3 protease assay (AID 1347159); also: nearly all actives have a fitted effect of over 60% in size; also: potency is read from the fitted curve at half-maximal effect
# Summary of the method: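 Compounds, tested up to 114 microM, were incubated for 15 minutes with 25 nM unlinked NS2B-NS3 protease at pH 8.0. Cleavage of 1.5 microM Rhodamine110 substrate was then followed by fluorescence for 15 minutes.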
# [13] = test system: Zika virus NS2B-NS3 protease (linked construct); test: Confirmatory screen NINDS AMC qHTS for Zika virus inhibitors (AID 1347152); also: nearly all actives have a fitted effect of over 70% in size; also: potency is read from the fitted curve at half-maximal effect;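 as to activity change, negative = inhibition: AMC fluorescence gain from cleaved Bz-Nle-KRR-AMC substrate over 15 min; top concentration of the series differs between compounds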
# Summary of the method: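 In this dose-response qHTS, AMC release from 10 microM Bz-Nle-KRR-AMC by 1 nM linked protease is measured over 15 minutes (about 20% conversion) at pH 8.0. Percent inhibition is fitted to a 4-parameter Hill curve.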
# [14] = test system: Zika virus NS2B-NS3 protease (unlinked complex); test: Confirmatory screen GU AMC qHTS for Zika virus inhibitors (AID 1347153); also: nearly all actives have a fitted effect of over 70% in size; also: potency is read from the fitted curve at half-maximal effect
# Summary of the method: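 Unlinked enzyme 25 nM, Tris pH 8.0/0.01% Tween 20; cpd 15 min RT, dark; + AMC substrate 10 µM (Km 18.3 µM); 340/450 nm read at t0 and 15 min; % inhibition → 4-param fit.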
# [15] = Confirmatory screen GU Rhodamine qHTS for Zika virus inhibitors qHTS (AID 1347157); details: purified enzyme assay, Rhodamine110 substrate fluorescence, 15 min
# Summary of the method: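 Enzyme 25 nM in Tris-HCl pH 8.0 + 0.01% Tween 20; compounds up to 114 microM, 15 min RT dark; + Rhod110 substrate 1.5 microM; read t0 and 15 min; delta fluorescence → % inhibition → 4-parameter Hill fit.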
# [16] = Confirmatory screen NINDS Rhodamine qHTS for Zika virus inhibitors (AID 1347161); also: nearly all actives have a fitted effect of over 60% in size; also: potency is read from the fitted curve at half-maximal effect;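 as to activity change, negative = inhibition: purified Zika NS2B-NS3 protease with linked NS2B cofactor domain and Rhodamine110 peptide substrate; series mostly up to about 110 µM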
# Summary of the method: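 Purified NS2B-NS3 protease with the NS2B hydrophilic domain joined by a flexible linker (25 nM) in 10 mM Tris-HCl pH 8.0, 0.01% Tween 20, preincubated 15 min at RT with compound; Rhodamine110 peptide substrate 1.5 µM; fluorescence change over 15 min; 4-parameter Hill fit.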
# [17] = ZIKV-mCherry secondary qHTS for Zika virus inhibitors (AID 1347158); also: top concentration of the series differs between compounds
# Summary of the method: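 Vero, 5,000 cells/well, o/n 37 °C; cpd pin-transferred in DMSO; ZIKV-mCherry MOI 1, 48-72 h 37 °C; 32% PFA stock fix, Hoechst; imaged 10x DAPI/mCherry; mCherry+ threshold 450 RFU; % infection.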
# Chain of N-terminal Xaa-Pro-Lys N-methyltransferase 1 (Homo sapiens) (Q9BV86 whole entry, looked up): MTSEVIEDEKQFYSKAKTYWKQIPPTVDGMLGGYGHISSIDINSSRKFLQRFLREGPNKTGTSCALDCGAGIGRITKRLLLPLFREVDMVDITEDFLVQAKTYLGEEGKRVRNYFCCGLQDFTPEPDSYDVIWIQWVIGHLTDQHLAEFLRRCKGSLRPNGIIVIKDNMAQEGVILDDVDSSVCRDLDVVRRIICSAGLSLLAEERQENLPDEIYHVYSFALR
# Chain of Furin (Homo sapiens) (P09958 whole entry, looked up): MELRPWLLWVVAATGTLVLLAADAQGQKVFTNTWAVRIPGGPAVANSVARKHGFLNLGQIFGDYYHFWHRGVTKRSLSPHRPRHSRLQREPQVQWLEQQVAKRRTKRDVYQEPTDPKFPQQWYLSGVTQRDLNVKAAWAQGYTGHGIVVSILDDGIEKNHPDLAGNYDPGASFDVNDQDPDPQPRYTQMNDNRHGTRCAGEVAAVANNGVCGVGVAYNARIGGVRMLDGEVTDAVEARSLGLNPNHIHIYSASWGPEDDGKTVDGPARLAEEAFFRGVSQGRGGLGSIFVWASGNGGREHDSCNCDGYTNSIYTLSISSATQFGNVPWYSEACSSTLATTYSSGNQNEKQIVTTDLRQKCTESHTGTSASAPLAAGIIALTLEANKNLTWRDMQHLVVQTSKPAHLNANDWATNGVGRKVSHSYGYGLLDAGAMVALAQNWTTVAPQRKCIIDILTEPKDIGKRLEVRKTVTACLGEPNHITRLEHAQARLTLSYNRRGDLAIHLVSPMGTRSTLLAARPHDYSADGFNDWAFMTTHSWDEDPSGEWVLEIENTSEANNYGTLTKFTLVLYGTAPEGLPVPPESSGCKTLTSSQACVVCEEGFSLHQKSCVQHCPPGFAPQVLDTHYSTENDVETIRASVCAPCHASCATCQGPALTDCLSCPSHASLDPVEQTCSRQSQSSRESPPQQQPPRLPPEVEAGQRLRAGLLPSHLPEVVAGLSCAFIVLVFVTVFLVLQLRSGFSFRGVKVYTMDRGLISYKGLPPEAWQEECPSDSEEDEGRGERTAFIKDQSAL
compound,measurement,setting,value
Cc1cccc(C)c1NC(=O)CN1CCCC1=O,Potency,[1],inactive
same,Potency,[2],inactive
same,Potency,[3],inactive
CC(=O)[C@H]1CC[C@H]2[C@@H]3CC[C@H]4C[C@](C)(O)CC[C@]4(C)[C@H]3CC[C@]12C,Potency,[1],inactive
same,Potency,[2],inactive
same,Potency,[3],inactive
COc1ccccc1N1CCNCC1,Potency,[1],inactive
same,Potency,[2],inactive
same,Potency,[3],inactive
NN=C(N)N,Potency,[1],inactive
same,Potency,[2],inactive
same,Potency,[3],inactive
C[C@@H]1O[C@@H](O[C@H]2C[C@@H](O)[C@]3(CO)[C@H]4[C@H](O)C[C@]5(C)[C@@H](C6=CC(=O)OC6)CC[C@]5(O)[C@@H]4CC[C@]3(O)C2)[C@H](O)[C@H](O)[C@H]1O,Potency,[4],104 nM (active) and 117 nM (active)
same,Potency,[5],131 nM (active) and 89.1 nM (active)
same,Potency,[6],46.5 nM (active) and 39.8 nM (active)
same,Potency,[7],0.117 µM (active)
same,Potency,[8],0.165 µM (active)
same,Potency,[9],369 nM (active) and 657 nM (active)
same,Potency,[10],0.0928 µM (active)
same,Potency,[11],132 nM (active) and 79.4 nM (active)
same,Potency,[1],inactive
same,Potency,Furin (Homo sapiens),inactive
same,Potency,[2],inactive
same,Potency,[3],inactive
same,Potency,[12],inactive
O=C1NCN(c2ccccc2)C12CCN(CC1COc3ccccc3O1)CC2 (stereo not given),Potency,[1],inactive
same,Potency,[2],inactive
same,Potency,[3],inactive
NCC(CC(=O)O)c1ccc(Cl)cc1 (stereo not given),Potency,[1],inactive
same,Potency,[2],inactive
same,"activity change, negative = inhibition",[3],-12.9% [at 0.59 µM]
C[C@]12CCC(=O)C(O)=C1CC[C@@H]1[C@@H]2CC[C@]2(C)C(=O)CC[C@@H]12,Potency,[3],inactive
c1ccc(C2CC2)c(OCC2=NCCN2)c1,Potency,[1],inactive
same,Potency,[2],inactive
same,Potency,[3],inactive
CC1=C2C[C@@H]3[C@@H](CC=C4C[C@@H](O)CC[C@@]43C)[C@@H]2CC[C@]12O[C@H]1C[C@H](C)CN[C@H]1[C@H]2C,Potency,[3],inactive
Cc1cc(SCc2sc(-c3ccc(C(F)(F)F)c(F)c3)nc2C)ccc1OCC(=O)O,Potency,[13],17.1 µM (active) and 12.4 µM (active)
same,Potency,[14],19.2 µM (active) and 17.1 µM (active)
same,Potency,[3],7.64 µM (active)
same,Potency,[15],2.21 µM (active)
same,Potency,[12],2.82 µM (active)
same,Potency,[16],1.75 µM (active) and 1.96 µM (active) and 1.97 µM (active)
O=c1oc2ccccc2c(O)c1C(CC(O)c1ccc(-c2ccc(Br)cc2)cc1)c1ccccc1 (stereo not given),Potency,Furin (Homo sapiens),26.4 µM (active)
same,Potency,[3],14.1 µM (active)
same,Potency,[15],7.94 µM (active)
same,Potency,[16],3.16 µM (active)
O=C(O)c1ccc2[nH]cc(CCCCN3CC=C(c4ccccc4)CC3)c2c1,Potency,[3],inactive
CCC(COC(=O)c1cc(OC)c(OC)c(OC)c1)(c1ccccc1)N(C)C (stereo not given),Potency,[3],inactive
N#CC(C#N)=Cc1ccc(O)c(O)c1,Potency,[1],56.2 µM (active)
same,Potency,[3],inactive
Oc1cccc2cccnc12,Potency,[3],inactive
N[C@@H](Cc1ccc(Oc2cc(I)c(O)c(I)c2)c(I)c1)C(=O)O,Potency,Furin (Homo sapiens),30.4 µM (active)
same,Potency,[15],6.31 µM (active)
same,Potency,[16],11.2 µM (active) and 4.94 µM (active)
COc1ccc(C(CN(C)C)C2(O)CCCCC2)cc1 (stereo not given),Potency,[1],inactive
same,Potency,[2],inactive
same,Potency,[3],inactive
Fc1ccc(C(OCCN2CCN(CCCc3ccccc3)CC2)c2ccc(F)cc2)cc1,Potency,[2],inactive
same,Potency,[3],inactive
CCCC1CCCCN1 (stereo not given),Potency,[3],inactive
CC(O)(CS(=O)(=O)c1ccc(F)cc1)C(=O)Nc1ccc(C#N)c(C(F)(F)F)c1 (stereo not given),Potency,[2],inactive
same,Potency,[3],inactive
same,Potency,[12],inactive
COc1ccc(Cc2nccc3cc(OC)c(OC)cc23)cc1OC,Potency,[3],inactive
CCOC(=O)C1(c2ccccc2)CCN(CCC(C#N)(c2ccccc2)c2ccccc2)CC1,Potency,[3],inactive
O=[N+]([O-])c1cc([As](=O)(O)O)ccc1O,Potency,[3],inactive
C#CCN(C)[C@H](C)Cc1ccccc1,Potency,[3],inactive
CCC(C(N)=O)N1CCCC1=O (stereo not given),Potency,[3],inactive
CCOP(=S)(OCC)Oc1cc(C)nc(C(C)C)n1,Potency,[3],inactive
C[C@]12C/C(=C/O)C(=O)C[C@@H]1CC[C@@H]1[C@@H]2CC[C@@]2(C)[C@H]1CC[C@]2(C)O,Potency,[3],inactive
Cc1ncc(CNC(=O)N(CCCl)N=O)c(N)n1,Potency,[2],inactive
same,Potency,[3],inactive
O=C(O)C(=O)c1cn(Cc2ccccc2)c2ccc(-c3ccc(OC(F)(F)F)cc3)cc12,Potency,[13],7.84 µM (active)
same,Potency,[14],9.61 µM (active)
same,Potency,[3],6.07 µM (active)
same,Potency,[15],1.24 µM (active) and 1.56 µM (active)
same,outcome,[17],inactive
same,Potency,[12],1.58 µM (active)
same,Potency,[16],1.24 µM (active) and 1.75 µM (active)
CN1C[C@H](CNC(=O)OCc2ccccc2)C[C@@H]2c3cccc4c3c(cn4C)C[C@H]21,Potency,[2],23.8 µM (active)
same,Potency,[13],inactive
same,Potency,[14],inactive
same,Potency,[3],inactive
same,Potency,[16],inactive
O=c1[nH]c2ccccc2n1C1CCN(CCCC(c2ccc(F)cc2)c2ccc(F)cc2)CC1,Potency,[1],inactive
same,Potency,[2],inactive
same,Potency,[3],inactive
same,Potency,[12],inactive
Cc1ccc(-c2nc3ccc(C)cn3c2CC(=O)N(C)C)cc1,Potency,Furin (Homo sapiens),8.55 µM (active)
same,Potency,[13],27.1 µM (active)
same,Potency,[3],31.6 µM (active)
same,Potency,[16],inactive
CC(C)=CCOc1c2occc2cc2ccc(=O)oc12,Potency,[2],inactive
same,Potency,[3],inactive
CCN(C(C)=O)c1cccc(-c2ccnc3c(C#N)cnn23)c1,Potency,Furin (Homo sapiens),24.1 µM (active)
same,Potency,[13],27.1 µM (active)
same,Potency,[3],31.6 µM (active)
same,Potency,[16],inactive
COC[C@H]1OC(=O)c2coc3c2[C@@]1(C)C1=C(C3=O)C2CCC(=O)[C@@]2(C)C[C@H]1OC(C)=O (stereo not given in full),Potency,[2],inactive
same,Potency,[3],inactive
same,Potency,[12],inactive
CCCC(C)(COC(N)=O)COC(=O)NC(C)C (stereo not given),Potency,[3],inactive
CC[N+](CC)(CC)CC,Potency,[1],inactive
same,Potency,[3],inactive
COC1(CS(=O)c2ccccc2)CCN(CCc2c[nH]c3ccc(F)cc23)CC1 (stereo not given),Potency,[3],inactive
CN1C(=S)CN=C(c2ccccc2)c2cc(Cl)ccc21,Potency,[3],inactive
CCCN1CCC[C@@H]2Cc3nc(N)ncc3C[C@H]21,Potency,[3],inactive
CNC(=O)N1N=C(c2ccc(N)cc2)c2cc3c(cc2CC1C)OCO3 (stereo not given),Potency,[12],inactive
CNC(=O)c1ccc(N2C(=S)N(c3ccc(C#N)c(C(F)(F)F)c3)C(=O)C23CCC3)cc1F,Potency,[12],inactive
CN(C)[C@@H]1C(=O)C(C(N)=O)=C(O)[C@@]2(O)C(=O)C3=C(O)c4c(O)cccc4[C@@](C)(O)[C@H]3C[C@@H]12,Potency,[16],inactive

# Source: PubChem BioAssay (NCATS)
